These results are taken from PubChem BioAssay (NCI).

This is part of a sample that, as a whole, favours compounds with a hit. Of some 83,000 tested, about 20% had one in any assay.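 Treatment: one concentration, 48 hours, 96-well format. Scoring: percent growth, with anything below 10 considered active.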 A number with no mark means an inactive call. Activity calls are given as the source filed them.

Test systems include NCI-H23 lung; NCI-H322M lung; HOP-62 NSCLC; NCI-H460 lung; HOP-92 NSCLC; NCI-H522 lung; A549/ATCC NSCLC; 786-0 renal; COLO 205 colon; DU-145 prostate; K-562 leukemia; MALME-3M melanoma; MDA-MB-231 breast; RXF 393 renal; SF-268 CNS; SF-295 CNS; SF-539 CNS; UACC-257 melanoma; M14 melanoma; HCT-15 colon.
Experiment in all cases: NCI-60 one-dose screen, 48 h (100 = growth as untreated, 0 = no growth, -100 = all killed)
Holding throughout (conditions): 10 µM unless noted

As to `O=c1oc2ccc(Br)cc2c(=O)n1-c1ccc(F)cc1F`, the growth with NCI-H23 lung was 4.93% (active); in the experiment on NCI-H322M lung, 7.55% (active); in the experiment on HOP-62 NSCLC, 6.8% (active); in the experiment on NCI-H460 lung, 5.91% (active); in the experiment on HOP-92 NSCLC, -24.4% (active); in the experiment on NCI-H522 lung, -6.16% (active). The growth in the experiment on A549/ATCC NSCLC is 6.77% (active); with 786-0 renal, 4.39% (active); in the experiment on COLO 205 colon, 85.5%; in the experiment on DU-145 prostate, 18%; in the experiment with K-562 leukemia, 9.74% (active); with MALME-3M melanoma, -22.5% (active). The growth in the experiment with MDA-MB-231 breast is 14.1%; with RXF 393 renal it was 3.17% (active); in the experiment with SF-268 CNS, 12.7%; with SF-295 CNS, -11.1% (active); in the experiment with SF-539 CNS, 10.7%; in the experiment with UACC-257 melanoma it was -8.2% (active). For the same molecule, the growth in the experiment with M14 melanoma is 12%; with HCT-15 colon, 13.6%.
On to `O=c1c2cc(F)cc(Cl)c2sc2c(Cl)nc3ccccc3c12`, for which the growth in the experiment on NCI-H23 lung was 90.5%; in the experiment on NCI-H322M lung, 97.8%; with HOP-62 NSCLC, 89.4%; in the experiment on NCI-H460 lung, 100%; with HOP-92 NSCLC, 99.3%; in the experiment on NCI-H522 lung, 77%. For the same molecule, the growth is 111% with A549/ATCC NSCLC; 110% in the experiment on 786-0 renal; 116% in the experiment on COLO 205 colon; 109% in the experiment on DU-145 prostate; 110% with K-562 leukemia; 88.9% in the experiment on MALME-3M melanoma. Further, the growth was 84% with MDA-MB-231 breast; 100% in the experiment with RXF 393 renal; 98.5% in the experiment on SF-268 CNS; 101% in the experiment on SF-295 CNS; 97% in the experiment with SF-539 CNS; 114% in the experiment with UACC-257 melanoma. For the same molecule, the growth is 99.5% with M14 melanoma and 103% in the experiment on HCT-15 colon.
Regarding `Cc1nc(Nc2cn[nH]c2C(=O)Nc2ccc(CN3CCN(C)CC3)cc2)c2ccsc2n1`, the growth is 95.5% in the experiment on NCI-H23 lung; 88.1% in the experiment on NCI-H322M lung; 107% in the experiment on HOP-62 NSCLC; 109% in the experiment on NCI-H460 lung; 90.6% with HOP-92 NSCLC; 72% with NCI-H522 lung. In addition, the growth is 66.9% in the experiment with A549/ATCC NSCLC; 65.1% in the experiment on 786-0 renal; 94.1% with COLO 205 colon; 102% in the experiment on DU-145 prostate; 72.2% in the experiment with K-562 leukemia; 132% in the experiment on MALME-3M melanoma. The growth in the experiment with MDA-MB-231 breast was 82.4%; with RXF 393 renal it was 61.7%; with SF-268 CNS it was 88.2%; in the experiment with SF-295 CNS, 118%; in the experiment with SF-539 CNS, 78.4%; in the experiment with UACC-257 melanoma, 98.3%. For the same molecule, the growth is 98.9% in the experiment on M14 melanoma and 81% in the experiment on HCT-15 colon.
In the case of `CCOc1cc(Cl)c(C(C)NC(=O)c2cccc(OC)c2)cc1OCC` (stereo not given), the growth in the experiment with NCI-H23 lung was 4.89% (active); in the experiment with NCI-H322M lung, 127%; with HOP-62 NSCLC it was -11.2% (active); in the experiment with NCI-H460 lung, 13.6%; with HOP-92 NSCLC, -46.3% (active); in the experiment with NCI-H522 lung, -76.1% (active). Further, the growth in the experiment with A549/ATCC NSCLC is 17.3%; in the experiment with 786-0 renal it was -74.9% (active); in the experiment with COLO 205 colon, -84.8% (active); in the experiment on DU-145 prostate, -21.7% (active); in the experiment with K-562 leukemia, -25.7% (active); in the experiment on MALME-3M melanoma, -70.4% (active). In addition, the growth is -7.72% (active) in the experiment with MDA-MB-231 breast; -95.8% (active) in the experiment with RXF 393 renal; 11.3% with SF-268 CNS; 111% in the experiment with SF-295 CNS; 7.13% (active) in the experiment with SF-539 CNS; -70.3% (active) in the experiment with UACC-257 melanoma. The growth in the experiment with M14 melanoma is -46.4% (active); with HCT-15 colon, 3.34% (active).
Turning to `O=C(Nc1ncc(Cc2cccc(C(F)(F)F)c2)s1)C1COc2ccccc2O1` (stereo not given), the growth is 88.6% in the experiment with NCI-H23 lung; 91.2% with NCI-H322M lung; 92.1% with HOP-62 NSCLC; 97.7% with NCI-H460 lung; 72.2% with HOP-92 NSCLC; 67.8% in the experiment with NCI-H522 lung. Moreover, the growth in the experiment on A549/ATCC NSCLC is 74.7%; with 786-0 renal it was 99.2%; with COLO 205 colon it was 104%; with DU-145 prostate, 105%; with K-562 leukemia, 63.3%; in the experiment with MALME-3M melanoma, 71.8%. Further, the growth with MDA-MB-231 breast was 95.1%; in the experiment with RXF 393 renal it was 79%; in the experiment with SF-268 CNS it was 87.6%; in the experiment with SF-295 CNS it was 86.4%; in the experiment with SF-539 CNS, 95.8%; in the experiment with UACC-257 melanoma it was 88.1%. In addition, the growth in the experiment on M14 melanoma was 88.5%; in the experiment with HCT-15 colon, 72%.
Consider `Nc1nc(-c2cnccn2)nn1-c1nc2ccccc2s1`, for which the growth with NCI-H23 lung is 95.2%; in the experiment with NCI-H322M lung it was 103%; in the experiment on HOP-62 NSCLC, 95.4%; in the experiment with NCI-H460 lung, 104%; in the experiment on HOP-92 NSCLC, 106%; in the experiment with NCI-H522 lung, 88.4%. The growth with A549/ATCC NSCLC is 92.7%; in the experiment on 786-0 renal it was 102%; with COLO 205 colon it was 111%; in the experiment with DU-145 prostate it was 106%; with K-562 leukemia, 93.9%; in the experiment with MALME-3M melanoma, 104%. Further, the growth in the experiment on MDA-MB-231 breast was 95.4%; in the experiment on RXF 393 renal, 110%; in the experiment on SF-268 CNS, 99.2%; with SF-295 CNS, 103%; in the experiment on SF-539 CNS, 101%; with UACC-257 melanoma it was 99.1%. The growth is 99.2% in the experiment with M14 melanoma and 103% in the experiment with HCT-15 colon.
For `O=c1oc2ccc(F)cc2c(=O)n1-c1ccc(I)cc1F`, the growth in the experiment on NCI-H23 lung is 2.97% (active); with NCI-H322M lung, 8.02% (active); in the experiment with HOP-62 NSCLC, -3.36% (active); in the experiment with NCI-H460 lung, 3.08% (active); in the experiment with HOP-92 NSCLC, -17.6% (active); in the experiment on NCI-H522 lung, -15.8% (active). For the same molecule, the growth in the experiment with A549/ATCC NSCLC is 5.88% (active); with 786-0 renal, 0.0953% (active); with COLO 205 colon it was 53.9%; in the experiment on DU-145 prostate, 14.8%; in the experiment on K-562 leukemia it was 7.88% (active); in the experiment with MALME-3M melanoma, -22.1% (active). Moreover, the growth in the experiment with MDA-MB-231 breast was -25.4% (active); in the experiment with RXF 393 renal, -1.5% (active); in the experiment on SF-268 CNS, 12.2%; with SF-295 CNS, -40% (active); in the experiment with SF-539 CNS, 3.66% (active); in the experiment with UACC-257 melanoma, -14.8% (active). In addition, the growth in the experiment on M14 melanoma was 3.58% (active); in the experiment on HCT-15 colon, 5.2% (active).
On to `COc1ccc(C2=NN(/C=C3\SC(=O)NC3=Nc3ccc(F)cc3)C(c3ccc(F)cc3)C2)cc1` (stereo not given), for which the growth was 96.9% with NCI-H23 lung; 93.7% in the experiment on NCI-H322M lung; 105% with HOP-62 NSCLC; 101% in the experiment on NCI-H460 lung; 99.7% with HOP-92 NSCLC; 91.2% in the experiment on NCI-H522 lung. The growth in the experiment with A549/ATCC NSCLC was 92%; with 786-0 renal, 92.7%; with COLO 205 colon, 106%; in the experiment with DU-145 prostate, 102%; in the experiment with K-562 leukemia, 94.3%; with MALME-3M melanoma, 94.3%. Moreover, the growth with MDA-MB-231 breast is 93.8%; with RXF 393 renal, 96%; in the experiment on SF-268 CNS, 97.9%; in the experiment with SF-295 CNS, 90.8%; with SF-539 CNS, 106%; in the experiment on UACC-257 melanoma, 103%. Also, the growth in the experiment with M14 melanoma is 104%; in the experiment with HCT-15 colon it was 98.9%.
